Screening results as filed in PubChem BioAssay.
Pf growth 96h = inhibits malaria parasite growth, 96 h | hit rate 6.9% among 320,000 | Potency, µM (titrated, usually from 28.7 µM), without a hit: at the highest dose activity change, negative = inhibition, actives largely listed as inhibitors | P. falciparum luciferase reporter growth, 96 h | AID 504834; note: potency is the fitted concentration of half-maximal effect; % is set by controls: 0 for no effect and ±100 for the full control effect
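Luminescence readout: decreased luciferase signal marks inhibited growth of reporter-expressing P. falciparum in infected red cells (2% hematocrit, 0.05% parasitemia final), exposed to compound two generations (96 h, 37 C, 5% CO2).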
Shiga inhibitor = blocks Shiga toxin action in Vero cells | Vero cells, Shiga toxin protein synthesis inhibition reporter | AID 2315 | hit rate 9.2% among 290,000 | inhibition, % at 38.7 µM; in the data active = inhibition mostly above about 28%, no sharp cut-off; inactive = mostly below about 43%; note: 0% is about no effect
Pf growth 48h = P. falciparum growth inhibition at 48 hours (one generation); P. falciparum luciferase growth in erythrocytes, 48 h; Potency, µM (series often up to 28.7 µM), inactives show at the highest dose activity change, negative = inhibition, usual class: inhibitors; hit rate 5.9% among 310,000; AID 504832; note: potency is the fitted concentration of half-maximal effect; % is set by controls: 0 for no effect and ±100 for the full control effect
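In quantitative HTS format, infected erythrocytes bearing luciferase-reporter parasites were treated for a single generation at 37 C. Luminescence after adding detection reagent served as the growth measure.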
HCMV inh = blocks human cytomegalovirus replication; HFF cells, HCMV-luciferase reporter, 72 h; hits give low values; activity change, negative = inhibition, % at 57.5 µM; hit rate 4.5% among 410,000; AID 1259415; in the data active = activity change below about -60%; inconclusive = no clear call, values can overlap the other calls; inactive = above about -39%; note: % is set by controls: 0 for no effect and ±100 for the full control effect
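Human foreskin fibroblasts infected with luciferase-reporter HCMV at MOI 1 PFU/cell, compounds at two doses. Luciferase measured 72 h post infection; normalized to buffer-only basal and Salinomycin (10uM) controls.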
Cycloheximide cs = counter-screen for Shiga toxin inhibitors: cycloheximide protein synthesis inhibition | AID 2314 | cell reporter, cycloheximide protein synthesis inhibition counterscreen | hit rate 12% among 300,000 | max response, %; in the data active = max response mostly above about 13%, no sharp cut-off; inactive = mostly below about 14%; note: read at 38.3 µM for the half of the compounds with a filed dose; 0% is about no effect
HCV inh = blocks hepatitis C virus; AID 651820; hit rate 3.4% among 340,000; Huh7.5.1 HCVcc-Cre infection, luciferase reporter, 44 h; Potency, µM (top dose mostly 41.8 µM), for the others: at the highest dose activity change, negative = inhibition, hits mostly inhibitors; note: potency is the fitted concentration of half-maximal effect; % is set by controls: 0 for no effect and ±100 for the full control effect
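1,000 cells/well; 4 h culture; + compound; + HCVcc-Cre (~0.5 moi); 44 h; luciferase substrate, RT 15 min; read 15 sec.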
* marks the source's active call; other numbers are inactive results; ? = inconclusive; . = not tested or not shown; [ ] = another dose, or the depositor's remark. Hits are enriched below; roughly 21% of the tested compounds scored in any of these assays. Unless noted, calls come from the whole dose curve; as a rule, active = well fitted inhibition curve with a large enough effect; inconclusive = small, poorly fitted or top-dose-only effect, or another doubt; inactive = no such curve, though single readings can be large or run the other way.

SMILES	Pf growth 96h	Shiga inhibitor	Pf growth 48h	HCMV inh	Cycloheximide cs	HCV inh
COc1ccc(-c2cc(=O)c3c(OC)c(OC)c(OC)cc3o2)cc1	11.7µM*	16.8	?	6.8	1.4	-28.5%
Cc1cc(C)c(NC(=O)CCS(=O)(=O)c2cc3c(cc2Cl)NC(=O)CO3)c(C)c1	.	.	.	9.0	.	.
Cn1c(=O)n(C/C=C/c2ccccc2)c(=O)c2c1nc1n2CCCN1Cc1ccccc1	14.7µM*	-24.1	13.1µM*	13.5	-9.7	?
Cc1cc(C)n2nc(SCC(=O)N(CCC#N)c3ccc(F)cc3)nc2n1	-2.4%	.	26.8%	-16.3	.	-1.9%
CCn1ccnc1CN1CCc2c([nH]c3ccccc23)C1C(C)(C)C (stereo not drawn)	32.1%	18.3	4.65µM*	0.9	-2.9	?
COc1ccc(-n2c(-c3ccc(C)cc3)nc3ccccc3c2=O)cc1	?	58.5*	0.0%	?	31.6*	-21.1%
CCc1ccc(S(=O)(=O)c2cn(CC(=O)Nc3cccc(C)c3)c3ccc(Cl)cc3c2=O)cc1	.	.	.	-4.1	.	.
COc1ccc(C(=O)c2ccc(Br)cc2)cc1	?	-22.5	11.7µM*	-16.1	-4.2	15.0%
CN(C)CCCN(Cc1cc2cc3c(cc2[nH]c1=O)OCO3)C(=S)Nc1cccc(Cl)c1	?	-9.8	?	?	8.5	10µM*
CC(=O)c1ccc(N/C=C/C(=O)c2ccc(Br)cc2)cc1	?	21.9*	111.1%	78.8	11.1*	9.7%
CC(NC(=O)c1cc(S(=O)(=O)N2CCOCC2)ccc1N1CCCC1)c1ccc(Cl)c(Cl)c1 (stereo not drawn)	?	.	?	-23.9	.	-19.6%
FC(F)(F)c1cccc(Nc2nc(N3CCCC3)nc(N3CCCC3)n2)c1	?	-4.9	?	?	-1.8	10.4%
COc1ccc(C(=O)Nc2ccc(C3(C#N)CCCC3)cc2)cc1	?	-9.7	-5.7%	-75.3*	10.3	5.62µM*
COc1ccc(-n2c(C)cc(/C=C(\C#N)C(=O)NCc3ccco3)c2C)cc1	?	50.5*	4.65µM*	3.7	47.4*	?
C/C(=N\Nc1nccnc1Cl)c1ccc([N+](=O)[O-])cc1	2.1%	66.1*	73.9%	12.9	40.6*	-0.7%
CCNC(=S)N/N=C(\C)c1ccc(Cl)s1	?	-15.8	?	?	-2.2	?
CCCc1nc(NCC2CCCO2)c2nnn(Cc3ccccc3)c2n1 (stereo not drawn)	22.5%	-2.8	14.7µM*	-17.6	-1.1	-1.6%
Cc1ccc(NC(=O)CCc2ccc(S(=O)(=O)N3CCOCC3)cc2)c(O)c1	.	.	.	-11.5	.	?
C=CCOc1ccc(/C=N/NC(=O)C(=O)Nc2ccccn2)cc1OC	4.15µM*	31.1	6.6%	-22.1	12.3*	-0.9%
Clc1ccc(C[n+]2c(-c3ccccc3)cc(-c3ccccc3)cc2-c2ccccc2)cc1	0.329µM*	.	0.37µM*	-93.3*	.	?
CCCCn1c(SCC(=O)c2ccccc2)nc2c(sc3ccccc32)c1=O	.	.	.	-3.0	.	.
Cc1ccc(Cn2nnnc2CN2CCC(O)(c3ccccc3F)CC2)cc1	38.8%	-14.3	14.7µM*	?	-1.2	12.3%
O=C(Oc1ccc(Br)cc1C(=O)/C=C/c1ccccc1F)c1ccco1	.	.	.	-77.6*	.	10µM*
Cc1[nH]c2ccccc2c1C1(O)C(=O)N(Cc2ccc(Cl)cc2)c2ccccc21 (stereo not drawn)	.	.	.	-98.5*	.	.
CCCCCCC1CCC(C(=O)N2CCOCC2)CC1 (stereo not drawn)	82.8%	20.1	?	35.2	0.2	0.7%
SMILES	Pf growth 96h	Shiga inhibitor	Pf growth 48h	HCMV inh	Cycloheximide cs	HCV inh
CCOC(=O)Nc1ccc(C)cc1NC(=O)OCC	?	-2.4	-14.5%	0.3	-1.0	-26.8%
Cc1cc(C)cc(N=Cc2c(O)c3ccccc3oc2=O)c1	?	12.2	-13.0%	24.7	14.8	-22.8%
Cn1c(=NC(=O)C2=NNC(=O)CC2)sc2ccccc21	46.9%	44.5*	58.0%	67.5	27.7*	-11.9%
CCC(=O)NC(c1ccc(C)cc1)c1cc([N+](=O)[O-])c2cccnc2c1O (stereo not drawn)	19.8%	-6.2	?	-97.5*	0.9	?
CCN(CC)c1ccc(/C=C(\C#N)c2ccccn2)cc1	-91.7%	26.2	-62.9%	.	35.5*	14.1µM*
CC(C)Oc1ccc(-c2nc3c(C#N)c[nH]n3c2NC2CCCCC2)cc1	.	.	.	12.5	.	.
CCOC(=O)c1ccc2c(c1)[nH]c(=S)n2CC	-5.4%	87.5*	58.6%	56.0	29.5*	5.3%
CCc1noc(C)c1C(=O)NCCc1ccccc1	84.5%	.	61.9%	12.3	.	0.5%
COC(=O)C1=C(c2ccc3ccccc3c2)C[C@@H]2CC[C@H]1N2C(=O)NCc1ccc(F)cc1	?	.	8.28µM*	-21.0	.	?
Cc1ccc(S(=O)(=O)N(C(=O)c2ccncc2)c2ccc(OC(=O)c3ccncc3)c3ccccc23)cc1	9.28µM*	-15.1	10.4µM*	-28.6	-2.7	?
O=C(CN1CCN(c2ccc(F)cc2)CC1)c1cccs1	1.1%	1.2	0.2%	57.1	-1.8	14.1%
CCN(CC)S(=O)(=O)c1ccc2oc(C(=O)Nc3ccc(OC)cc3OC)c(C)c2c1	?	41.3	?	-0.3	-4.3	-9.3%
CC(C)C[C@H]1CN([C@@H](Cc2ccccc2)CN2CCC[C@H]2CN2C(=O)C(=O)NC[C@@H]2Cc2ccccc2)C(=O)C(=O)N1CC1CCCCCC1	.	.	.	-6.9	.	.
O=c1cc(O)c2sc(Nc3ccc(F)cc3)nc2[nH]1	113.1%	-15.3	?	-92.4*	-2.0	34.2%
Cc1cccc(N(CC(=O)NC2CCCC2)C(=O)c2csnn2)c1C	36.4%	3.5	8.0%	14.8	-6.3	-8.4%
CCC(=O)n1nc(NCc2ccccc2OC)nc1NCc1ccccc1OC	15.7%	19.1	?	-0.3	-1.9	11.2µM*
COc1ccc(-c2nc3ccccc3o2)cc1NC(=O)c1cc(Br)ccc1OC	.	.	.	1.9	.	.
Cc1cc(C(=O)N2CCC(CO)(Cc3cccc(C(F)(F)F)c3)CC2)n[nH]1	22.4%	1.1	-10.8%	0.8	7.7	-21.3%
CC1(C(=O)O)CCC(C(=O)NNC(=O)c2ccccc2Cl)C1(C)C (stereo not drawn)	.	.	.	-18.1	.	9.1%
COc1ccc(N2CCN(C(=O)Cn3cnc4c(cnn4-c4ccc(C)cc4)c3=O)CC2)cc1	-6.4%	28.3	7.8%	22.9	12.6	?
CCC1CCCCN1CCCNC(=O)c1ccc2nc(N3CCC(C)CC3)sc2c1 (stereo not drawn)	?	90.4*	?	-15.3	28.8*	?
COC(=O)C1=C(c2cccc(OCc3ccccc3)c2)C[C@@H]2CC[C@H]1N2C(=O)NCc1ccc(N(C)C)cc1	?	.	8.28µM*	-19.2	.	12.6µM*
COc1ccc(/C=N/NS(=O)(=O)c2ccc(F)cc2)cc1COc1cc(F)ccc1[N+](=O)[O-]	?	16.9	?	-66.2*	-1.7	?
